{
  "source": "PubChem BioAssay AID1259313",
  "about": "(Sanford-Burnham Center for Chemical Genomics, 2017)",
  "note": "Among all 340,000 compounds or so, about 8,500 (2.5%) were called active. The full list was thinned out, with actives kept by preference. Values without a mark were called inactive.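 Rule for the calls: active = melting temperature shift of at least 10% of the positive control shift, at one fixed dose; inactive = the rest.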",
  "data": [
    {"system": "Glutamate receptor ionotropic, NMDA 3A (GRIN3A) ligand-binding domain", "experiment": "binders of NR3A ligand-binding domain, primary screen, biophysical, differential scanning fluorimetry, uHTS (AID 1259313)", "conditions": "NR3A LBD differential scanning fluorimetry, at 25 µM, hits give high values", "values": [
      {"smiles": "CN1CCN(C(=S)SCC(=O)Nc2ccc(Cl)cc2C(=O)c2ccccc2)CC1", "Tm shift relative to glycine control": "3.94%"},
      {"smiles": "O=C(COC(=O)c1ccccc1)Nc1ccc(Cl)cc1C(=O)c1ccccc1", "Tm shift relative to glycine control": "12.2% (active)"},
      {"smiles": "CCN1C(=O)C(=Cc2c(C)n(CC(=O)NCC3CCCO3)c3ccccc23)C(=O)N(CC)C1=S", "note": "(stereo not given)", "Tm shift relative to glycine control": "0.27%"},
      {"smiles": "CC[N+]1(C)CCCC(OC(=O)C(O)(c2ccccc2)c2ccccc2)C1", "note": "(stereo not given)", "Tm shift relative to glycine control": "1.89%"},
      {"smiles": "O=C(Nc1cccc2ccccc12)N1CCC2(CC1)OCCO2", "Tm shift relative to glycine control": "0%"},
      {"smiles": "CCNc1nc2[nH]c(=O)c3c(c2s1)OC(N)=C(C#N)C3c1cccs1", "note": "(stereo not given)", "Tm shift relative to glycine control": "1.75%"},
      {"smiles": "CC1=C(C(=O)Nc2ccccc2)S(=O)(=O)CCO1", "Tm shift relative to glycine control": "0.53%"},
      {"smiles": "O=C1NC(=O)N(Cc2ccco2)C(=O)/C1=C\\c1ccc(-c2ccc(F)cc2)o1", "Tm shift relative to glycine control": "0.53%"},
      {"smiles": "COc1ccc(N2C(=O)/C(=C/c3ccco3)C(=O)NC2=S)cc1", "Tm shift relative to glycine control": "10.6% (active)"},
      {"smiles": "COCCNC(=O)CN1C2CCC1CC(O)(c1cccnc1)C2", "note": "(stereo not given)", "Tm shift relative to glycine control": "0.09%"},
      {"smiles": "CCN1C(=O)NC(=O)C2(CCCC2)C1=O", "Tm shift relative to glycine control": "1.88%"},
      {"smiles": "CCCCCCCCCCCCn1ccc(=N)cc1", "Tm shift relative to glycine control": "20.8% (active)"},
      {"smiles": "O=C(CCNS(=O)(=O)c1ccccc1)Nc1ccc(Cl)cc1C(=O)c1ccccc1", "Tm shift relative to glycine control": "-5.82%"},
      {"smiles": "Cc1cc(N2C(=O)C3CCCN3C2c2ccc(Cl)c(Cl)c2)no1", "note": "(stereo not given)", "Tm shift relative to glycine control": "0.27%"},
      {"smiles": "COc1cccc(N2C(=O)NC(=O)/C(=C\\c3ccc([N+](=O)[O-])s3)C2=O)c1", "Tm shift relative to glycine control": "-7.7%"}
    ]}
  ]
}
